Measured values taken from PubChem BioAssay (NCI).
About 79,000 compounds went through this panel and 15% of them were active in at least one assay; those are over-represented in the sample as a whole. Unmarked numbers belong to inactive results. Activity calls are given as the source filed them. Rule as the data show it: active = growth inhibition above about 70%; inactive = the rest.

Key:
[1] = NCI Yeast Anticancer Drug Screen. Data for the rad50 strain (AID 155);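 also: 0% = growth of vehicle-only cultures of the same strain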; settings: S. cerevisiae rad50 strain growth inhibition, hits give high values
Summary of the method: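 Growth of the mutant yeast was measured after compound exposure and referenced to vehicle-treated cultures.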

[2] = NCI Yeast Anticancer Drug Screen. Data for the mec2-1 strain (AID 157); settings: S. cerevisiae mec2-1 strain, hits give high values
Summary of the method: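 Mutant yeast (mec2-1) grown with compound; growth inhibition relative to vehicle control reported.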

[3] = NCI Yeast Anticancer Drug Screen. Data for the sgs1 mgt1 strain (AID 161);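 also: 0% = growth of cultures given vehicle only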; settings: S. cerevisiae sgs1 mgt1 strain, hits give high values
Summary of the method: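 Compounds are added to genetically altered yeast, and growth is compared with cultures given vehicle alone to give percent inhibition.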

[4] = NCI Yeast Anticancer Drug Screen. Data for the cln2 rad14 strain (AID 165);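 also: 0% = growth equal to vehicle treated cultures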; settings: S. cerevisiae cln2 rad14 strain, hits give high values
Summary of the method: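 Readout is yeast growth inhibition versus vehicle-treated controls, using a strain with cln2 and rad14 alterations exposed to compound.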

[5] = NCI Yeast Anticancer Drug Screen. Data for the bub3 strain (AID 167); settings: S. cerevisiae bub3 mutant strain, hits give high values
Summary of the method: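 Whole-cell yeast assay. The mutant strain was incubated with compounds, and growth inhibition was determined by comparison with vehicle-treated cells.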

[6] = NCI Yeast Anticancer Drug Screen. Data for the mlh1 rad18 strain (AID 175); settings: S. cerevisiae mlh1 rad18 strain growth inhibition, hits give high values
Summary of the method: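 Genetically defined yeast (DNA repair-deficient) exposed to compounds; growth inhibition determined relative to vehicle.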

[7] = at 5.0 µM (retest, dose inferred, filed as 0.5)
[8] = at 50.0 µM (retest, dose inferred, filed as 5.0)

| SMILES | growth inhibition [1, 7] | growth inhibition [1, 8] | growth inhibition ([1]; at 50.0 µM) | growth inhibition [2, 7] | growth inhibition [2, 8] | growth inhibition ([2]; at 50.0 µM) | growth inhibition [3, 7] | growth inhibition [3, 8] | growth inhibition ([3]; at 50.0 µM) | growth inhibition [4, 7] | growth inhibition [4, 8] | growth inhibition ([4]; at 50.0 µM) | growth inhibition [5, 7] | growth inhibition [5, 8] | growth inhibition ([5]; at 50.0 µM) | growth inhibition [6, 7] | growth inhibition [6, 8] | growth inhibition ([6]; at 50.0 µM) |
| --- | --- | --- | --- | --- | --- | --- | --- | --- | --- | --- | --- | --- | --- | --- | --- | --- | --- | --- |
| CCC(/C=C/C(C)C1CCC2C3CC=C4C/C(=N/NC(N)=O)CCC4(C)C3CCC12C)C(C)C (configuration not stated) | -7% | 6% | 9.95% | -3% | 2% | 9.3% | -3% | -5% | 50.9% | -7% | -9% | -1.15% | -3% | 2% | 24.1% | -3% | 5% | 28.9% |
| O=C(CCCN1CCN2Cc3[nH]c4ccccc4c3CC2C1)c1ccc(F)cc1 (configuration not stated) | 5% | 58% | 98.8% (active) | 7% | 73% (active) | 98.7% (active) | 20% | 92% (active) | 66.8% | 2% | 59% | 95.6% (active) | 4% | 60% | 92.1% (active) | 37% | 88% (active) | 99.3% (active) |
| O=C(CSc1nnc(Cc2ccccc2)o1)Nc1cccc(Cl)c1 | -20% | 91% (active) | 77% (active) | 14% | 85% (active) | 70% (active) | -2% | 86% (active) | 82.2% (active) | 24% | 91% (active) | 78% (active) | 1% | 95% (active) | 77.5% (active) | 9% | 93% (active) | 78.8% (active) |
| CCNc1nc(C(F)(F)F)nc2nc[nH]c12 | 3% | -5% | 6.15% | 1% | 4% | -5.75% | -22% | -5% | -20.1% | -5% | 0% | 92.7% (active) | -4% | -4% | 3.4% | -3% | -9% | 39.9% |
| CC(=O)OC1CC2Cc3ccccc3C3(O)COC213 (configuration not stated) | -1% | 48% | 49.2% | 6% | 75% (active) | 45.4% | 6% | 76% (active) | 76.7% (active) | 3% | 17% | 14.1% | -7% | 59% | 59% | -2% | 83% (active) | 31.1% |
| CCCCCC(C)C1=NC(C)(C)CC(C)O1 (configuration not stated) | -153% | -154% | 5.85% | -51% | -57% | -3.85% | -64% | -68% | -0.45% | -62% | -64% | 32.4% | -73% | -81% | -3.2% | -139% | -116% | 12.1% |
| CC(=O)Nc1c(Cl)ccc2c1Cc1cc([N+](=O)[O-])ccc1-2 | 19% | 92% (active) | 91% (active) | 2% | 19% | 45.8% | 6% | -39% | 49.5% | -3% | 44% | 47.9% | -7% | 10% | 10.7% | -9% | 66% | 90.8% (active) |
| COc1ccc2c(c1)CCC(N1CCCC(O)C1)C2 (configuration not stated) | 13% | 98% (active) | 48.9% | 12% | 99% (active) | 56% | 12% | 98% (active) | 87.2% (active) | 25% | 99% (active) | 23.2% | 11% | 99% (active) | 91.2% (active) | 14% | 98% (active) | 71.4% (active) |
| Cc1ccc(/C=N\NC(=S)N/N=C/c2ccc(C)cc2)cc1 | -6% | 98% (active) | 30.3% | 2% | 99% (active) | 40% | 2% | 99% (active) | 74.8% (active) | -43% | 98% (active) | 20% | -4% | 99% (active) | 94.5% (active) | 0% | 98% (active) | 59% |
| CC(C)C1=CC23CCC4C(C)(C(=O)O)CCCC4(C)C2CC1CC3C#N (configuration not stated) | 19% | 56% | 98% (active) | 18% | 34% | 98.5% (active) | 12% | 42% | 98.5% (active) | 3% | 57% | 97.1% (active) | -1% | 49% | 98.5% (active) | 13% | 39% | 98.2% (active) |
| CC1=NC(c2ccccc2)(C2(c3ccccc3)C(c3ccccc3)=C2c2ccccc2)C(=O)O1 (configuration not stated) | 21% | 21% | 86% (active) | 25% | 25% | 88.8% (active) | 28% | 28% | 86.9% (active) | 23% | 23% | 89% (active) | 11% | 11% | 34.9% | 27% | 27% | 86.6% (active) |
| CC(C)Sc1nc(NC(=O)N(CCCl)N=O)cc(=O)[nH]1 | -12% | 26% | 13.8% | -4% | 9% | -2% | -12% | 23% | 20.4% | 8% | 12% | 5.7% | -1% | 7% | 13.2% | 2% | 74% (active) | 23.8% |
| CCOc1ccc2nc3cc(Cl)ccc3[n+](C)c2c1 | 20% | 79% (active) | 85.2% (active) | 14% | 87% (active) | 87.3% (active) | 15% | 87% (active) | 82.8% (active) | 10% | 74% (active) | 72.7% (active) | 32% | 88% (active) | 83.9% (active) | 15% | 81% (active) | 86.7% (active) |
| CN(C)c1ccc(/C=C(/C#N)c2ccc(Cl)cc2)cc1 | -16% | -18% | 3.45% | 0% | 8% | 13.2% | 3% | 15% | -10.3% | 27% | -6% | 64.4% | 6% | -25% | 7% | -17% | -18% | 5.5% |
| C/C(=N/NC(N)=O)C1CC(CCC2([N+](=O)[O-])CCC(C)(O)C(/C(C)=N\NC(N)=O)C2)([N+](=O)[O-])CCC1(C)O (configuration not stated) | 5% | -5% | 10.6% | 4% | 0% | 14.1% | 3% | -1% | -6.4% | 5% | -7% | 9.6% | 7% | -3% | 96.7% (active) | 1% | 3% | 2.1% |
| CC(=O)Oc1ccc2c(c1)CCC1C2CCC2(C)C1CCC21CO1 (configuration not stated) | -4% | 60% | 89.7% (active) | -6% | 18% | 28.6% | -3% | 54% | 73.4% (active) | 1% | 11% | 52.2% | 3% | 44% | 83% (active) | -6% | 29% | 66.7% |
| CCSc1nnc(CSc2nc(-c3ccccc3)c(-c3ccccc3)[nH]2)n1-c1ccccc1 | 35% | 35% | 79.1% (active) | 30% | 30% | 68.7% | 32% | 32% | 76.7% (active) | 26% | 26% | 74.5% (active) | 25% | 25% | 63.9% | 28% | 28% | 62.5% |
| CN(C)CCOc1cc2c(c3ccccc13)-c1ccccc1C2=O | 93% (active) | 99% (active) | 99.7% (active) | 14% | 99% (active) | 99.3% (active) | 20% | 100% (active) | 99.4% (active) | 12% | 96% (active) | 99% (active) | 6% | 99% (active) | 99.6% (active) | 21% | 100% (active) | 99.1% (active) |
| Clc1ccc(CN2COc3c(cc(Cl)c4cccnc34)C2)cc1Cl | 43% | 97% (active) | 95.4% (active) | -12% | 97% (active) | 97.5% (active) | 10% | 98% (active) | 70.6% (active) | -11% | 97% (active) | 44.4% | 3% | 97% (active) | -4.9% | 13% | 96% (active) | 47.9% |
